# Several values for one entry are separate records, joined by “and”; a condition that tells them apart may be missing. Identical values can stand only once. Results filed as inconclusive are left out. Unmarked numbers belong to inactive results. Activity calls are given as the source filed them. Calls come from the whole dose curve; as a rule, active = well fitted curve in the direction sought with a large enough effect; inconclusive = small, poorly fitted or top-dose-only effect, or another doubt; inactive = no such curve, though single readings can be large; an effect the other way counts as inactive or inconclusive.
# What was measured:
# [1] = Viability qHTS for spleen associated tyrosine kinase inhibitor (SYKi) naive MV4-11 cells (AID 1963823); settings: MV4-11 AML viability, CellTiter-Glo luminescence, 72 h; series mostly up to 45 µM; note: nearly all actives have a fitted effect of over 40% in size
# Outline: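 Compounds were dispensed acoustically onto plates, MV4-11 cells (SYKi-naive) added at 500 per well, and plates incubated 72 hr at 37 C. CellTiter-Glo was added and luminescence measured after 10 min.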
# [2] = Viability qHTS for spleen associated tyrosine kinase inhibitor (SYKi) drug resistant MV4-11 cells (AID 1963824); settings: SYKi-resistant MV4-11 viability, CellTiter-Glo, 72 h; series mostly up to 45 µM; note: nearly all actives have a fitted effect of over 35% in size
# Outline: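 SYK-inhibitor-resistant MV4-11 AML cells were seeded at 500 per well onto compound and cultured 72 hours (37 °C, 5% CO2). CellTiter-Glo was then added, and after 10 min at room temperature, luminescence gave viability.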
# [3] = Quantitative highthroughput screen to assess conditional lethalithy of P12 Ichikawa cells grown in RPMI1640 with dialyzed fetal bovine serum (RPMI+ds) (AID 1963880); settings: ATP luminescence, 48 h; Potency: P12-Ichikawa viability; series mostly up to 45.8 µM; note: nearly all actives have a fitted effect of over 35% in size;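 for Viability: 100% = DMSO wells and 0% = empty wells on each plate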
# Outline: (§1)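 Each medium arm—HPLM with 10% dialyzed FBS, or RPMI1640 with 5 mM glucose and 10% untreated or dialyzed FBS—was screened against an 11-point, 3-fold compound titration for 48 h at 37 °C, with CellTiter-Glo luminescence as endpoint.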
# [4] = Quantitative highthroughput screen to assess conditional lethalithy of P12 Ichikawa cells grown in RPMI1640 with untreated serum (RPMI+s) (AID 1963881); settings: ATP luminescence, 48 h; Potency: viability; series mostly up to 45.8 µM; note: nearly all actives have a fitted effect of over 35% in size;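 for Viability: 100% = DMSO wells and 0% = empty wells without cells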
# Outline: as §1
# [5] = Quantitative highthroughput screen to assess conditional lethalithy of SEM cells grown in Human Plasma-Like Medium with dialyzed fetal bovine serum (HPLM+ds) (AID 1963882); settings: SEM B-ALL cells in HPLM+ds, CellTiter-Glo viability, 48 h; series mostly up to 45.8 µM; note: nearly all actives have a fitted effect of over 35% in size
# Outline: as §1
# [6] = Quantitative highthroughput screen to assess conditional lethalithy of SEM cells grown in RPMI1640 with unreated serum (RPMI+s) (AID 1963883); settings: SEM B-ALL cells, CellTiter-Glo viability, 48 h; series mostly up to 45.8 µM; note: nearly all actives have a fitted effect of over 35% in size;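 for Viability: 100% = DMSO wells and 0% = empty wells without cells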
# Outline: as §1
# [7] = Quantitative highthroughput screen to assess conditional lethalithy of SEM cells grown in RPMI1640 with dialyzed fetal bovine serum (RPMI+ds) (AID 1963884); settings: SEM B-ALL cells, RPMI+dialyzed FBS, CellTiter-Glo viability, 48 h; series mostly up to 45.8 µM; note: nearly all actives have a fitted effect of over 35% in size;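 for Viability: 100% = DMSO control wells and 0% = empty wells without cells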
# Outline: as §1
# [8] = Cellular viability qHTS for adrenocortical cancer (ACC) cell line NCI-H295R (AID 1963990); settings: CellTiter-Glo ATP luminescence, 48 h; series mostly up to 46.1 µM; note: nearly all actives have a fitted effect of over 60% in size
# Outline: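 Compound titrations (up to 46 uM final) are applied to NCI-H295R cultures for 48 h at 37C. Viable cell number is estimated by CellTiter-Glo signal, normalised to DMSO and doxorubicin controls.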
# [9] = Cellular viability qHTS for adrenocortical cancer (ACC) cell line SW-13 (AID 1963989); settings: SW-13 ACC cells viability, CellTiter-Glo, 48 h; activity (max response): active compounds read low; note: nearly all actives have a fitted effect of over 65% in size;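 for activity (max response): cells grown in serum-free medium with ITS supplement; % is set by controls: 0 for no effect and ±100 for the full control effect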
# Outline: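 48 h treatment, SW-13 in ITS/DMEM serum-free; doses up to 46 uM; readout CellTiter-Glo luminescence; curve fit four-parameter logistic.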
# Potency is the fitted concentration of half-maximal effect.
SMILES,Potency [1],Potency [2],Potency [3],Potency [4],Potency [5],Potency [6],Potency [7],Potency [8],Potency [9],activity (max response) [9]
CN(C)CC[C@H](CSc1ccccc1)Nc1ccc(S(=O)(=O)NC(=O)c2ccc(N3CCN(Cc4ccccc4-c4ccc(Cl)cc4)CC3)cc2)cc1[N+](=O)[O-],0.148 µM (active),0.0332 µM (active),2.35 µM (active),2.64 µM (active),0.059 µM (active),0.0935 µM (active),0.0469 µM (active),22.4 µM (active),–,–
CCc1nc(C(N)=O)c(Nc2ccc(N3CCC(N4CCN(C)CC4)CC3)c(OC)c2)nc1NC1CCOCC1,9 nM (active) and 18.6 nM (active),11.4 nM (active) and 26.3 nM (active),–,–,–,0.295 µM (active),0.209 µM (active),2.82 µM (active),17.8 µM (active),–
Cn1c2ccccc2c2c3c(c4c5ccccc5n(CCC#N)c4c21)CNC3=O,0.0651 µM (active),0.259 µM (active),–,–,0.372 µM (active),0.526 µM (active),0.418 µM (active),–,–,–
CS(=O)(=O)c1cccc(CNc2nc(Nc3ccc4c(c3)CCC(=O)N4)ncc2C(F)(F)F)c1,0.105 µM (active),0.164 µM (active),–,–,8.33 µM (active),5.26 µM (active),6.62 µM (active),–,–,–
Cc1c(NC(=O)OC[C@@H]2COCCN2)cn2ncnc(Nc3ccc4c(cnn4Cc4cccc(F)c4)c3)c12,10.3 µM (active) and 13.2 µM (active),8.2 µM (active) and 11.8 µM (active),–,–,9.35 µM (active),9.35 µM (active),10.5 µM (active),31.6 µM (active),15.8 µM (active),–
C[C@@H]1CC(=O)NN=C1c1ccc(NN=C(C#N)C#N)cc1,13.3 µM (active),15 µM (active),26.4 µM (active),–,–,–,16.6 µM (active),inactive,–,-17.4% and 2.94% and -32.7%
CN[C@H]1CCc2cc(OC)c(OC)c(OC)c2-c2ccc(OC)c(=O)cc21,0.0934 µM (active),0.0934 µM (active),0.0105 µM (active),0.0105 µM (active),0.0066 µM (active),0.0083 µM (active),0.0074 µM (active),0.0891 µM (active),0.1 µM (active),–
Cc1cc(C(C)(C)C)c(O)c(C)c1CC1=NCCN1,inactive,inactive,–,10.5 µM (active),–,–,–,inactive,–,-5.66% and -4.23%
O=C(NOCC1CC1)c1ccc(F)c(F)c1Nc1ccc(I)cc1Cl,3.76 µM (active),3.35 µM (active) and 2.91 µM (active) and 2.35 µM (active),–,2.64 µM (active),7.43 µM (active),–,–,3.26 µM (active) and 6.31 µM (active),10.3 µM (active) and 4.47 µM (active),–
NCCCCNCCCN,5.9 µM (active),5.9 µM (active),23.5 µM (active),–,11.8 µM (active),13.2 µM (active),11.8 µM (active),inactive,–,4.66%
CN(C)CCc1c[nH]c2ccc(CS(=O)(=O)N3CCCC3)cc12,inactive,inactive,–,inactive,inactive,5.9 µM (active),14.8 µM (active),inactive,–,-4.49% and 5.74%
Nc1ncnc2c1c(-c1cnc3[nH]ccc3c1)nn2C1CCCC1,920 nM (active) and 590 nM (active),1.16 µM (active) and 1.18 µM (active),1.48 µM (active),–,–,3.72 µM (active),5.9 µM (active),2.82 µM (active),5.01 µM (active),–
CCn1c(=O)c2c(nc(C=Cc3ccc(OC)c(OC)c3)n2C)n(CC)c1=O,inactive,inactive,inactive,inactive,inactive,inactive,inactive,inactive,–,1.29%
CC(C)(C)NC(=O)Nc1cccc(Nc2ncc(F)c(NC(C)(C)CO)n2)c1,1.48 µM (active),2.31 µM (active),–,–,–,7.43 µM (active),6.62 µM (active),–,–,–
CC(=O)Nc1nc(C)c(-c2ccc(Cl)c(S(=O)(=O)NCCO)c2)s1,0.82 µM (active),0.92 µM (active),–,–,4.18 µM (active),2.64 µM (active),1.66 µM (active),25.1 µM (active),17.8 µM (active),–
COc1cc(C(=O)N2CCC(N3CCN(C)CC3)CC2)ccc1Nc1ncc2c(n1)N(C)c1ccccc1C(=O)N2C,461 nM (active) and 1.32 µM (active),651 nM (active) and 1.18 µM (active),–,–,3.72 µM (active),–,–,12.6 µM (active),–,–
Oc1ccc(C2CCN(c3ccnc4ccccc34)CC2)cc1O,2.09 µM (active),1.86 µM (active),–,–,–,11.8 µM (active),–,inactive,–,–
CN1CCc2c(c3ccccc3n2Cc2ccc(C(=O)NO)cc2)C1,26.3 µM (active),14.8 µM (active),inactive,13.2 µM (active),–,–,–,28.2 µM (active),–,–
c1ccc(-c2oc3ncnc(NC[C@@H]4CCCO4)c3c2-c2ccccc2)cc1,9.2 µM (active),13 µM (active),–,–,inactive,–,–,–,–,-50.5%
CN1CCCC(n2nc(Cc3ccc(Cl)cc3)c3ccccc3c2=O)CC1 (stereo not drawn),10.6 µM (active),26.6 µM (active),–,–,–,inactive,inactive,18.4 µM (active),–,–
CC(C)n1nc(-c2ccc3oc(N)nc3c2)c2c(N)ncnc21,36.6 nM (active) and 29.5 nM (active),73.1 nM (active) and 46.8 nM (active),–,–,0.0332 µM (active),0.0469 µM (active),–,0.0708 µM (active),0.1 µM (active),–

SMILES,Potency [1],Potency [2],Potency [3],Potency [4],Potency [5],Potency [6],Potency [7],Potency [8],Potency [9],activity (max response) [9]
CC[C@H](CC#N)OC(=O)N[C@@H](C)c1cccc(NC(=O)Nc2ccc(-c3cnco3)c(OC)c2)c1,326 nM (active) and 263 nM (active),231 nM (active) and 263 nM (active),–,–,–,2.09 µM (active),–,–,28.2 µM (active),–
CN(C[C@@H]1COCCO1)S(=O)(=O)Nc1ccc2ccc3ncc(-c4cnn(C)c4)cc3c(=O)c2c1,0.296 µM (active),0.461 µM (active),–,–,–,0.418 µM (active),0.662 µM (active),–,–,–
C=CC(=O)Nc1cccc(Sc2nc(Nc3ccc(N4CCN(C)CC4)cc3)ncc2Cl)c1,580 nM (active) and 590 nM (active),580 nM (active) and 742 nM (active),–,–,23.5 µM (active),–,16.6 µM (active),3.16 µM (active),2 µM (active),–
O=C(O)c1cn(C2CC2)c2cc(N3CCNCC3)c(F)cc2c1=O,inactive,inactive,–,–,–,–,3.72 µM (active),inactive,–,-3.87% and 6.05%
CN(c1ncccc1CNc1nc(Nc2ccc3c(c2)CC(=O)N3)ncc1C(F)(F)F)S(C)(=O)=O,0.366 µM (active),0.731 µM (active),–,–,2.96 µM (active),2.64 µM (active),1.05 µM (active),–,31.6 µM (active),–
NC(=O)Nc1sc(-c2ccc(F)cc2)cc1C(N)=O,1.86 µM (active),3.32 µM (active),–,–,16.6 µM (active),1.32 µM (active),–,25.1 µM (active),–,-22.4%
Cn1c(Nc2ccc(C(F)(F)F)cc2)nc2cc(Oc3ccnc(-c4ncc(C(F)(F)F)[nH]4)c3)ccc21,2.91 µM (active),1.3 µM (active),18.7 µM (active),14.8 µM (active),9.35 µM (active),4.69 µM (active),–,inactive,–,-8.43%
CC(C)(O)CNc1ncc(-c2ccnc(Nc3ccncc3)n2)c(CC2CC2)n1,1.48 µM (active),1.18 µM (active),–,–,–,–,–,–,14.1 µM (active),–
CCCS(=O)(=O)Nc1ccc(F)c(C(=O)c2c[nH]c3ncc(Cl)cc23)c1F,11.6 µM (active),11.8 µM (active),–,–,9.35 µM (active),11.8 µM (active),13.2 µM (active),–,–,–
Cc1cc(O)c(-c2ccc([C@@H](C)CN(C)C)cc2)c2c1[nH]c(=O)c1sccc12,0.0184 µM (active),0.0092 µM (active),–,–,–,–,–,–,0.0891 µM (active),–
Oc1c(Cl)cc(Cl)c(Cl)c1Cc1c(O)c(Cl)cc(Cl)c1Cl,8.41 µM (active),5.96 µM (active),–,–,–,–,–,–,1.84 µM (active),–
CC(=O)/C=C/C=C1/C2CCC(C2)C1(C)C (stereo not drawn),inactive,inactive,–,–,–,–,–,–,–,6.09%
CN(C)C/C=C/C(=O)Nc1cccc(C(=O)Nc2cccc(Nc3ncc(Cl)c(-c4c[nH]c5ccccc45)n3)c2)c1,inactive,0.0037 µM (active),–,–,–,–,–,–,0.316 µM (active),–
O=C(Nc1ccnc(NC(=O)C2CC2)c1)c1c(Cl)cccc1Cl,5.17 µM (active),4.68 µM (active),–,–,–,–,–,–,15.8 µM (active),–
O=C(/C=C/c1cccnc1)NCCCCC1CCN(C(=O)c2ccccc2)CC1,0.0053 µM (active),0.0053 µM (active),–,–,–,–,–,–,0.0126 µM (active),–
CC[C@]12CCCN3CCc4c(n(c5ccccc45)[C@@](O)(C(=O)OC)C1)[C@@H]32,inactive,inactive,–,–,–,–,–,–,–,1.04%
CCc1cc(/C(C)=N/OCc2ccc(C3CCCCC3)c(C(F)(F)F)c2)ccc1CN1CC(C(=O)O)C1,18.6 µM (active),14.8 µM (active),–,–,–,–,–,–,–,-17.6%
CC(COc1ccccc1)NC(C)C(O)c1ccc(O)cc1 (stereo not drawn),inactive,inactive,–,–,–,–,–,–,–,3.43%
COc1cc(C(=O)OC(COCCC(C)C)CN2CCOCC2)cc(OC)c1OC (stereo not drawn),inactive,inactive,–,–,–,–,–,–,–,9.82%
CCn1nc(C2CCN(C(=O)CCO)CC2)nc1-c1cnc(N)c(-c2nnc(C(C)(C)C)o2)n1,5.25 µM (active),5.25 µM (active),–,–,–,–,–,–,–,-18.1%
